Results filed as inconclusive are left out. Activity calls are given as the source filed them. Calls follow the shape of the full dose curve.
Assay: qHTS for Inhibitors of Cell Surface uPA Generation: Wild-type Protective Antigen (WT-PrAg) Counterscreen for Cherry-picked Compounds; also: 0% is about no effect
Conditions: cells, WT protective antigen toxicity counterscreen; series mostly up to 115 µM; activity (protection): at the top concentration

Row | Structure (SMILES) | activity (protection)
1 | COc1ccccc1N1CCN(CC(=O)c2c(C)[nH]c3ccccc23)CC1 | 3.92% (inactive)
2 | COCCNC(=O)C(c1c[nH]c2ccccc12)N(C(=O)c1snc(C(N)=O)c1N)c1cccc(OC)c1 (stereo not given) | 2.82% (inactive)
3 | CC(=O)c1ccc2c(c1)c1ccccc1n2CC(C)C | 0.604% (inactive)
4 | Cc1ccc(/C=C/C(=O)O)cc1S(=O)(=O)N1CCc2ccccc21 | -1.49% (inactive)
5 | CC(C)N1CCc2c(sc(NC(=O)CCc3ccccc3)c2C(N)=O)C1 | 4.95% (inactive)
6 | CCc1ccc(OCC(=O)N(Cc2cccs2)C2CCS(=O)(=O)C2)cc1 (stereo not given) | 1.58% (inactive)
7 | Cn1cnc([N+](=O)[O-])c1Sc1ccc(Br)cc1 | -1.73% (inactive)
8 | C[n+]1c2cc(N)ccc2cc2ccc(N)cc21 | -2.06% (inactive)
9 | COc1cc(/C=C(/C#N)C(=O)Nc2ccccc2)ccc1OCc1ccc(C(=O)O)cc1 | 0.55% (inactive)
10 | Cc1ccc2oc(C(=O)N(Cc3ccc(N(C)C)cc3)C3CCS(=O)(=O)C3)c(C)c2c1 (stereo not given) | -2.55% (inactive)
11 | COc1cccc(CN(C)C(=O)c2cc(S(=O)(=O)N3CCCC3)ccc2C)c1OC | -0.352% (inactive)
12 | Cc1ccc(-c2cc(C(=O)NCC3CCCO3)no2)cc1 (stereo not given) | -2.27% (inactive)
13 | CCOC(=O)c1c(NC(=O)CC2SC(N)=NC2=O)sc2c1CCC(C)C2 (stereo not given) | -1.85% (inactive)
14 | O=C(NCCCn1cccn1)C1CCC(=O)N(Cc2ccccc2F)C1 (stereo not given) | -0.576% (inactive)
15 | O=C1C=C(NNC(=O)c2ccncc2)CC(c2ccccc2)C1 (stereo not given) | -0.199% (inactive)
16 | COc1ccc(C[C@@H]2OC3(C=CC(=O)C=C3)O[C@H]2Cc2ccc(OC)cc2)cc1 | -2.08% (inactive)
17 | Cc1cc(SCc2ccc(Cl)cc2)nc(=O)[nH]1 | -2.11% (inactive)
18 | O=C(CSC1=NS(=O)(=O)c2ccccc2N1)Nc1nccs1 | 0.09% (inactive)
19 | COC(=O)[C@@]1(Cc2ccc(F)cc2)[C@H]2c3cc(C(=O)N(C)C)n(Cc4c(CO)[nH]cc(C)c4=O)c3C[C@H]2CN1C(=O)c1ccccc1 | 1.06% (inactive)
20 | COc1cccc(C(=O)NCc2ccc3[nH]c(C)cc3c2)c1 | -0.861% (inactive)

Row | Structure (SMILES) | activity (protection)
21 | Cc1[nH]c2ccccc2c1C(=O)C(C)OC(=O)c1ccccc1NCCO (stereo not given) | -2.54% (inactive)
22 | COc1ccc(CCN=c2c([N+](=O)[O-])nn(-c3cccc(C)c3)n2O)cc1OC | -2.53% (inactive)
23 | CC(C)c1ccc(SCc2noc(C(=O)NCC3CCCO3)c2C(=O)O)cc1 (stereo not given) | 0.0703% (inactive)
24 | COc1ccc(CN2CCNC(=O)C2CC(=O)NCC2CCOCC2)cc1C (stereo not given) | -0.406% (inactive)
25 | Cc1cc(N)n(Cc2ccc(Cl)cc2)n1 | -0.742% (inactive)
26 | COc1ccc(NC(=O)/C(N=Nc2cc(S(=O)(=O)Nc3ccc(OC)cc3)ccc2OC)=C(\C)O)cc1 | -1.2% (inactive)
27 | CCCc1nn2c(=O)cc(CSCC(=O)Nc3ccccc3)nc2s1 | 1.46% (inactive)
28 | CN(c1ccccc1)S(=O)(=O)c1ccc(C(=O)Nc2nnc(C3CC3)o2)cc1 | -1.7% (inactive)
29 | CC(C)(O)C#Cc1ccc(C(=O)N2CCCC(CCC(=O)NCc3ccccc3F)C2)cc1 (stereo not given) | -1.52% (inactive)
30 | O=C(COC(=O)Cn1cnc2ccccc21)NCc1ccc(F)cc1 | 0.472% (inactive)
31 | Cc1ccccc1NC(=O)N1CCN(c2ncccn2)CC1 | -1.63% (inactive)
32 | COc1cc(/C=N/NC(=O)c2ccncc2)ccc1O | 1.44% (inactive)
33 | C=CC1=C(C(=O)O)N2C(=O)[C@@H](NC(=O)/C(=N\O)c3csc(N)n3)[C@H]2SC1 (stereo in doubt) | 0.487% (inactive)
34 | O=C(NCC1CCCO1)c1c(O)c2cccc3c2n(c1=O)CCC3 (stereo not given) | -2.22% (inactive)
35 | COc1ccc(/C=N/NC(=O)COc2ccc3ccccc3c2)c(C(=O)O)c1OC | -1.41% (inactive)
36 | CCC(COC)NC(=O)CCc1nnc(Cc2c[nH]c3ccccc23)o1 (stereo not given) | -0.706% (inactive)
37 | COc1cc(CCC(=O)OCC(=O)Nc2ccc(C)cc2Br)cc(OC)c1OC | -1.19% (inactive)
38 | COc1ccc(N2CCN(C3CCN(S(=O)(=O)c4ccc(F)cc4)CC3)CC2)cc1 | -0.637% (inactive)
39 | CCn1c2ccccc2c2n[nH]c(=S)nc21 | -0.605% (inactive)
40 | Cc1ccc(S(=O)(=O)N2CCC(C(=O)OC(C)C(=O)NC3CCCCC3C)CC2)cc1 (stereo not given) | 0.942% (inactive)

Reference: PubChem BioAssay AID720518 (National Center for Advancing Translational Sciences (NCATS), 2013)
